Among all 2,000 compounds or so, about 45 (2%) were called active. Only a selection was taken, and actives are over-represented in it overall. A number with no mark means an inactive call.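 The calls were made as follows: active = inhibition above the screen-wide mean inhibition plus 3 SD (cut at about 44% in these data); inactive = the rest.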
target: Perilipin-1 (Homo sapiens) + 1-acylglycerol-3-phosphate O-acyltransferase ABHD5 (Homo sapiens) (UniProt O60240+Q8WTS1); assay: ABHD5-PLIN1 interaction inhibitors, pilot screen, cell lysate, split luciferase complementation, luminescence, NIH validation set (AID 493027);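 also: 0% = DMSO wells with the 100% control not disclosed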; conditions: split G. princeps luciferase complementation, 4 h; at 7.9 µM, stronger effect = higher value
Sequence (O60240 whole entry, looked up): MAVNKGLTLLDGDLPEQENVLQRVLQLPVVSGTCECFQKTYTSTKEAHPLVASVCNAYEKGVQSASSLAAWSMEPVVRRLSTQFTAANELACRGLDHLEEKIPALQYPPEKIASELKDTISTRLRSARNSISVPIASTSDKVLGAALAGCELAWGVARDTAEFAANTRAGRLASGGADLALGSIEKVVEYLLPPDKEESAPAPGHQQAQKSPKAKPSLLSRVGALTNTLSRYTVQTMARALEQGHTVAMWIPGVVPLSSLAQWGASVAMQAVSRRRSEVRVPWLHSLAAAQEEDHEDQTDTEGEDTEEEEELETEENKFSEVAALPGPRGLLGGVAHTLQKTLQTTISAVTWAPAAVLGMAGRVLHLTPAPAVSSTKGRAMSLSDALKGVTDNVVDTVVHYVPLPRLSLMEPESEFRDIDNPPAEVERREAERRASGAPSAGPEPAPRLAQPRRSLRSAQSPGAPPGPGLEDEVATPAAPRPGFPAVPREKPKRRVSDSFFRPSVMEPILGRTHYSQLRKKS
Sequence (Q8WTS1 whole entry, looked up): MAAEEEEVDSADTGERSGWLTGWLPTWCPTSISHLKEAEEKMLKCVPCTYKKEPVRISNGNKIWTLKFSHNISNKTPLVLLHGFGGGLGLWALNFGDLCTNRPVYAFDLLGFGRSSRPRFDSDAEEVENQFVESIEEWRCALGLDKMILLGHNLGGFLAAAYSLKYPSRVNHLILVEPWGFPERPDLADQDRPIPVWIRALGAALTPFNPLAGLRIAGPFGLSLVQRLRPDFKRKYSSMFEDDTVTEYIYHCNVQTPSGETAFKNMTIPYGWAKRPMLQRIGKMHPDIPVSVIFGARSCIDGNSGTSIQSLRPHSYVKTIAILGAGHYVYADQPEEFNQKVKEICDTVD

Point of comparison: `CCc1ccc(/C=C2\SC(=S)N(CCC(=O)N3CCN(C)CC3)C2=O)cc1`, inhibition -12.7%. Against it:
- O=c1c2ccccc2nnn1Cc1cccc2ccccc12 — higher, 7.22%
- COc1ccccc1/C=C/C(=O)c1c2c(c(C)[nH]c1=O)CCCC2 — higher, 28.8%
- COc1ccccc1C(=O)c1cc2ccc(O)cc2oc1=O — higher, 4.61%
- O=C1C(Cc2ccccc2)NC(=S)N1c1ccccc1 (centres undefined) — lower, -13.4%
- Cc1ccc2c(c1)OC(=O)CC2c1ccccc1 (centres undefined) — higher, -5.39%
- Oc1ccccc1OCCOc1ccccc1OCCOc1ccccc1O — higher, 8.26%
- Cc1cccc(OCC(=O)Nc2ccc(C(=O)NCC(C)C)cc2)c1 — higher, -6.6%
- CCCCc1oc2ccccc2c1C(=O)c1cc(I)c(OCCN(CC)CC)c(I)c1 — higher, -6.98%
- CC(=O)CCc1oc2ccccc2c1-c1ccccc1 — higher, -1.83%
- COc1cc2c(cc1OC)CN(Cc1ccc(C)s1)CC2 — higher, 2.36%
- O=C(N1CCCCC1)C1(c2ccccc2)CCOCC1 — higher, -5.12%
- Cc1cc(O)c2/c(=N\N)c(-c3csc(C)n3)coc2c1 — higher, 5.2%
- COc1cc(/C=C(\C#N)C(=O)N2CCc3ccccc32)ccc1O — higher, 42.5%
- COC(=O)c1ccc2c(c1)C(=O)/C(=C/c1ccc(O)cc1)O2 — higher, 7.53%
- CCc1ccc(/C=C2\Oc3cc(OC(=O)N4CCOCC4)ccc3C2=O)cc1 — higher, 17.4%
- O=C(O)CCSc1nc2ccccc2s1 — higher, 0.7%
- CC[n+]1c(C)sc2cc(C)ccc21 — higher, 0.88%
- O=C(OCCN1CCCC1)C1(c2ccccc2)CCCC1 — higher, -8.49%
- Cc1nc(C(=O)Nc2ccccc2Cl)cc2c1[nH]c1ccccc12 — higher, -0.62%
- COc1ccc(NC(=O)C2C(=O)N(CCO)C3(C)CC2c2ccccc2O3)cc1 (centres undefined) — higher, -10.9%
- O=C(Nc1cccc(Oc2c(F)c(F)c(F)c(F)c2F)c1)N1C[C@@H]2C[C@@H](C1)c1cccc(=O)n1C2 — higher, 9%
- COc1ccc(Cc2noc(CN(C)CC3(N4CCOCC4)CCCCC3)n2)cc1OC — higher, -1.95%
- Cn1cc(C2N3CC4(C)CN2CC(C)(C3)C4=O)c2ccccc21 (centres undefined) — higher, -7.09%
- C[C@H](NC(=O)Nc1ccccc1F)C(=O)O — higher, -0.07%
- O=P(O)(O)CP(=O)(O)O — higher, -4.16%
- COc1cc(/C=C/C(=O)O)cc(S(=O)(=O)NCCCO)c1OC — higher, -7.07%
- O=C(Nc1ccccc1)OCC1CCCN2CCCCC12 (centres undefined) — higher, -5.9%
- O=C(NCc1ccccc1Cl)NC(=O)c1ccccc1 — higher, -2.42%
- CNS(=O)(=O)c1ccc(C)cc1 — lower, -13.4%
- CCCCNC(=O)NS(=O)(=O)c1ccc(C)cc1 — higher, -10.7%
- COc1ccc(NC(=O)C2CCCN2C(=O)OC(C)(C)C)cc1 (centres undefined) — higher, -11.3%
- COc1ccccc1NC(=O)C12CCC(C)(C(=O)C1)C2(C)C (centres undefined) — higher, -0.67%
- COCCn1c(SCCOc2ccccc2)nc2ccccc2c1=O — higher, -7.89%
- Cc1nc(N)nc2c1CCCC2 — higher, -5.16%
- c1cc(-c2ccncc2)ccn1 — higher, -6.1%
- O=C(O)c1cc2cc(Cl)cc(Cl)c2oc1=O — higher, 1.22%
- COc1ccc(CCN(C)CC(=O)Nc2cc(C)nc3ccccc23)cc1OC — higher, 3.27%
- COc1cccc(OC2OC3COC(C)(C)OC3C(O)C2NC(C)=O)c1 (centres undefined) — higher, -10.2%
- CC(C)[N+]1(C)[C@@H]2CC[C@H]1CC(OC(=O)C(CO)c1ccccc1)C2 (some centres undefined) — higher, -5.55%
- O=P(c1ccccc1)(c1ccccc1)c1nc(-c2ccc(Cl)cc2)oc1N1CCOCC1 — higher, 2.59%
- COc1ccc(C=O)c(OC)c1 — higher, 0.71%
- CC(=O)NCCCCCCNC(C)=O — higher, 3.05%
- Nc1ccc(S(N)(=O)=O)cc1N — higher, 1.88%
- COc1cc(NC(=S)NN2CCN(C)CC2)cc(OC)c1OC — higher, -10%
- COc1cc(C2C(C(C)=O)=C(O)C(=O)N2c2ccc(C)cc2)ccc1O (centres undefined) — higher, -3.68%
- O=C(Nc1cccc(Cl)c1)N1CCN2C(=O)c3ccccc3C12c1ccccc1 (centres undefined) — higher, 6.94%
- O=C1c2ccccc2C2(c3ccccc3)NCCN12 (centres undefined) — higher, 0.96%
- CC(=O)c1cccc(NC(=O)N[C@@H](CC(C)C)C(=O)O)c1 — higher, -3.15%
- COc1ccc(C(=O)Nc2ccc(OC)c([N+](=O)[O-])c2)cc1Br — higher, 0.74%
- COc1ccc(C(=O)COc2ccc(F)cc2)c(O)c1 — higher, -7.26%
- C[C@H]([C@@H](N)C(=O)N[C@@H](C(=O)O)[C@@H]1O[C@H](n2ccc(=O)[nH]c2=O)[C@@H](O)[C@H]1O)[C@@H](O)c1ccc(O)cn1 — higher, 8.07%
- CCOC(=O)C1CCCN(Cc2nc(Cc3cccc(F)c3)no2)C1 (centres undefined) — higher, -4.38%
- COC(=O)c1cc(=O)c2ccc(OC)cc2o1 — higher, -10.3%
- CSCC[C@H](NC(=O)OC(C)(C)C)C(=O)N1CCC(C(=O)N[C@@H](C)C(=O)O)CC1 — higher, -2.64%
- CC1(C)C(C=C(Cl)Cl)C1C(=O)N1CCN(Cc2ccccc2)CC1 (centres undefined) — higher, -10.6%
- CC(C)=CCCC(C)CN1CCC(N2CCC(C(=O)N3CCCC3)CC2)CC1 (centres undefined) — higher, -9.96%
- CC1(C)CC(O)(CNCc2ccc3c(c2)OCO3)CCO1 (centres undefined) — higher, -11.9%
- S=C(NCc1ccccc1)NCc1cccc(CNC(=S)NCc2ccccc2)c1 — higher, 4.65%
- N#C/C(=C\c1ccc(O)c(O)c1)C(=O)NCCCc1ccccc1 — higher, 37.9%
- CN1[C@@H]2CC[C@H]1CC(OC(=O)C(CO)c1ccccc1)C2 (some centres undefined) — lower, -16.1%
- COC(=O)c1cc(C(=O)NCCC(C)C)cc([N+](=O)[O-])c1 — lower, -28.2%
- COc1cc(OC)c(C2C(C#N)=C(N)OC3=C2C(=O)CC(C)(C)C3)cc1OC (centres undefined) — higher, -0.37%
- COc1ccc(-c2nc3c(=O)n(C)c(=O)[nH]c3n2CCc2ccccc2)cc1 — higher, -1.13%

For `COc1cccc(/C=C/C(=O)c2c(O)cc(C)oc2=O)c1O`, the inhibition was 47.8% (active).
With `CCc1oc2ccccc2c1C(=O)c1cc(Br)c(O)c(Br)c1` the inhibition was 57.3% (active).
In the case of `COc1ccccc1C(=O)Oc1ccc2c(c1)O/C(=C\c1ccncc1)C2=O`, the inhibition was 45.6% (active).
In the case of `COc1ccc2c(c1)C=CC1(O2)N(CCO)c2ccccc2C1(C)C` (centres undefined), the inhibition was 45.5% (active).
With `Cc1ccc(S(=O)(=O)N[C@@H](Cc2ccccc2)C(=O)CCl)cc1` the inhibition was 82.3% (active).
With `Nc1cc(-c2ccncc2)c[nH]c1=O` the inhibition was 49% (active).
`CCCCC/C=C\C[C@H](O)/C=C/c1cccc(C[C@H](O)CCCCO)n1` was tested, and the inhibition was 57.6% (active).
For `CC1(c2ccccc2)CC(C)(C)N2C(=O)C(=O)c3cccc1c32` (centres undefined), the inhibition was 65.7% (active).
With `COc1ccc(C(=O)/C=C/c2cc(C(=O)O)cc3c2OCOC3)c(O)c1` the inhibition was 67.3% (active).
`N#C/C(=C/c1ccccc1)C(=O)NCc1ccccc1` was tested, and the inhibition was 53.3% (active).
